Hit rate of the full screen: of about 5,500 compounds, about 2,000 (36%) were called active. About 18% were inconclusive and are not listed. No stated cut-off is given here; in the data, active means normalized growth mostly below about 0.91 (no sharp cut-off); inconclusive means no clear call, values can overlap the other calls; inactive means mostly above about 0.92. The list shows a part of the results.
Test: chemical genetic growth profiling, strain panel (AID 1159580);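 further: tested at 20 µM; growth read once vehicle control cultures reached saturation at 30 °C; 1 = growth at the plate median or of vehicle wells; lower values mean less growth of the strain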
Conditions: S. cerevisiae deletion strains, growth OD

Measured: normalized growth

CCCCNC(=S)N/N=C\c1cc(Cl)cc(Cl)c1O
inactive: locus YAR019C, strain CDC15, active compounds read low 0.929 | locus YBL105C, strain PKC1, active compounds read low 0.928 | locus YBR135W, strain CKS1, active compounds read low 0.922 | locus YBR136W, strain MEC1, active compounds read low 0.924 | locus YBR160W, strain CDC28, active compounds read low 0.941 | locus YDL017W, strain CDC7, active compounds read low 0.926 | locus YDL028C, strain MPS1, active compounds read low 0.926 | locus YDL101C, strain DUN1, active compounds read low 0.97 | locus YDL108W, strain KIN28, active compounds read low 0.922 | locus YDL132W, strain cdc53, active compounds read low 0.917 | locus YDR052C, strain DBF4, active compounds read low 0.941 | locus YDR054C, strain cdc34, active compounds read low 0.914 | locus YDR226W, strain ADK1, active compounds read low 0.924 | locus YFL009W, strain cdc4, active compounds read low 0.913 | locus YFL029C, strain CAK1, active compounds read low 0.936 | locus YFR003C, strain YPI1, active compounds read low 0.918 | locus YFR019W, strain FAB1, active compounds read low 0.785 | locus YFR028C, strain CDC14, active compounds read low 0.924 | locus YHR079C, strain IRE1, active compounds read low 0.601 | locus YIL147C, strain SLN1, active compounds read low 0.923 | locus YJL128C, strain PBS2, active compounds read low 0.897 | locus YJR016C, strain ILV3, active compounds read low 0.922 | locus YKL193C, strain SDS22, active compounds read low 0.916 | locus YMR001C, strain CDC5, active compounds read low 0.913 | locus YMR277W, strain FCP1, active compounds read low 0.905 | locus YNL006W, strain LST8, active compounds read low 0.934 | locus YNL161W, strain CBK1, active compounds read low 0.932 | locus YNL207W, strain RIO2, active compounds read low 0.922 | locus YNL222W, strain SSU72, active compounds read low 0.933 | locus YOL078W, strain AVO1, active compounds read low 0.912 | locus YOL136C, strain PFK27, active compounds read low 0.713 | locus YOR231W, strain MKK1, active compounds read low 0.591 | locus YOR329C, strain SCD5, active compounds read low 0.924 | locus YPL209C, strain IPL1, active compounds read low 0.928 | locus YPR025C, strain CCL1, active compounds read low 0.931 | locus YPR106W, strain ISR1, active compounds read low 0.908 | locus YPR111W, strain DBF20, active compounds read low 0.933 | strain TSCII, active compounds read low 0.918
active: locus YDL214C, strain PRR2, active compounds read low 0.65 | locus YDR477W, strain SNF1, active compounds read low 0.513 | locus YER123W, strain YCK3, active compounds read low 0.519 | locus YER133W, strain GLC7, active compounds read low 0.601 | locus YGR040W, strain KSS1, active compounds read low 0.531 | locus YGR052W, strain FMP48, active compounds read low 0.195 | locus YGR092W, strain DBF2, active compounds read low 0.35 | locus YHR030C, strain SLT2, active compounds read low 0.275 | locus YHR082C, strain KSP1, active compounds read low 0.242 | locus YHR205W, strain SCH9, active compounds read low 0.236 | locus YJL095W, strain BCK1, active compounds read low 0.352 | locus YJL157C, strain FAR1, active compounds read low 0.63 | locus YJR066W, strain TOR1 (second series), active compounds read low 0.58 | locus YJR066W, strain TOR1, active compounds read low 0.289 | locus YKL048C, strain ELM1, active compounds read low 0.637 | locus YKL067W, strain YNK1, active compounds read low 0.676 | locus YKL101W, strain HSL1, active compounds read low 0.385 | locus YKL203C, strain TOR2, active compounds read low 0.249 | locus YLR113W, strain HOG1, active compounds read low 0.444 | locus YLR133W, strain CKI1, active compounds read low 0.49 | locus YLR403W, strain SFP1, active compounds read low 0.302 | locus YML070W, strain DAK1, active compounds read low 0.603 | locus YMR205C, strain PFK2 (second series), active compounds read low 0.603 | locus YNL020C, strain ARK1, active compounds read low 0.44 | locus YNL183C, strain NPR1, active compounds read low 0.318 | locus YNL307C, strain MCK1 (second series), active compounds read low 0.362 | locus YOR061W, strain CKA2, active compounds read low 0.538 | locus YOR119C, strain RIO1, active compounds read low 0.343 | locus YPL031C, strain PHO85, active compounds read low 0.477 | locus YPL153C, strain RAD53, active compounds read low 0.495 | locus YPL204W, strain HRR25, active compounds read low 0.488 | locus YPL256C, strain CLN2, active compounds read low 0.457 | strain NNK1, active compounds read low 0.787

— PubChem BioAssay AID1159580 (chemical genetic matrix, 2015)
